Test [1] in a line: qHTS assay to identify small molecule antagonists of the estrogen related receptor (ERR) signaling pathway from Tox21 library - cell viability counter screen (AID 1224834). Also: nearly all actives have a fitted effect of over 30% in size. Also: potency is read from the fitted curve at half-maximal effect. A digest of the protocol: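 CellTiter-Fluor fluorescence measured; ERR cells; 17.5 h compound incubation at 37 C; 30 min reagent step.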
In general terms: qHTS replaces the single test concentration by a dilution series.

Test [2] addresses Luciferin 4-monooxygenase (Photinus pyralis) (UniProt P08659). In words: qHTS assay to identify small molecule inhibitors of firefly luciferase (AID 1224835). Also: series mostly up to about 120 µM; nearly all actives have a fitted effect of over 25% in size. In outline: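 Biochemical qHTS: compounds run as interplate titrations against purified firefly enzyme, with D-luciferin and ATP each at its KM concentration. Light output recorded by CCD imaging.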
Test [3] is described as follows: qHTS assay to identify small molecule agonists of the constitutive androstane receptor (CAR) signaling pathway - cell viability counter screen (AID 1224836). Also: nearly all actives have a fitted effect of over 45% in size. Also: potency is read from the fitted curve at half-maximal effect. In outline:
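23 h treatment, 37 C, 5% CO2. Cell line: HepG2 stably expressing hCAR with a CYP2B6-2.2kb construct. Co-treatment: PK11195, 0.75 uM final. Read-out: CellTiter-Fluor fluorescence intensity.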

The target in test [4] is Nuclear receptor subfamily 1 group I member 3 (Homo sapiens) (UniProt Q14994). The experiment in a line: qHTS assay to identify small molecule antagonists of the constitutive androstane receptor (CAR) signaling pathway (AID 1224838).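 Also: HepG2 cells stably expressing hCAR with CYP2B6 luciferase reporter stimulated by CITCO; nearly all actives have a fitted effect of over 40% in size.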 Also: potency is read from the fitted curve at half-maximal effect. In outline:
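Reporter luminescence was quantified after 24 h exposure of hCAR/CYP2B6-2.2kb double-stable HepG2 cells to compounds at 15 concentrations in the presence of 50 nM CITCO final.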

Test [5] has the same target. In words: qHTS assay to identify small molecule agonists of the constitutive androstane receptor (CAR) signaling pathway (AID 1224839).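 Also: HepG2 cells stably carrying human CAR and a CYP2B6 luciferase reporter; series mostly up to about 92 µM; nearly all actives have a fitted effect of over 15% in size.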 In outline: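 Compounds tested at 15 concentrations on HepG2 cells stably harbouring hCAR and CYP2B6-2.2kb reporter constructs, co-treated with PK11195 (0.75 uM final), 24 h at 37 C; luminescent reporter signal quantified.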
The nature of test [6]: qHTS assay to identify small molecule antagonists of the estrogen related receptor signaling pathway with the pleiotropic PPARgamma coactivator (PGC) from Tox21 10K library - cell viability counter screen (AID 1224840; active = well fitted cell-killing curve with a large enough effect in the repeat runs, not every such curve was filed as active; also: nearly all actives have a fitted effect of over 40% in size; also: potency is read from the fitted curve at half-maximal effect). A digest of the protocol:
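Here the PGC/ERR cells serve as a cytotoxicity control: they are exposed to compounds for 17.5 hours at 37 C, and live-cell signal is quantified using CellTiter-Fluor fluorescence.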

Test [7] in a line: qHTS assay to identify small molecule antagonists of the estrogen related receptor signaling pathway with the pleiotropic PPARgamma coactivator (PGC) from Tox21 10K library (AID 1224841; call rule not given here; also: actives are mostly falling curves and most rising ones were filed inactive; nearly all actives have a fitted effect of over 50% in size; also: potency is read from the fitted curve at half-maximal effect). In outline: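 Each well held 2,000 PGC/ERR cells, pre-incubated six hours (37 C, 5% CO2). Test substances in DMSO were added by pin tool and left for 18 h at 37 C before luciferase detection by One-Glo.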

Test [8] can be described thus: qHTS assay to identify small molecule agonists of the estrogen related receptor signaling pathway with the pleiotropic PPARgamma coactivator (PGC) from Tox21 10K library (AID 1224842). Also: nearly all actives have a fitted effect of over 15% in size. In outline:
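PGC/ERR reporter cell line, 2,000 cells per well, incubated 6 h at 37 C before 23 nL compound in DMSO was added. After 18 h at 37 C, One-Glo luminescence read following 30 min at room temperature.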

A short description of test [9]: qHTS assay to identify small molecule antagonists of the constitutive androstane receptor (CAR) signaling pathway - cell viability counter screen (AID 1224837). Also: potency is read from the fitted curve at half-maximal effect; nearly all actives have a fitted effect of over 45% in size. A digest of the protocol:
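Using CellTiter-Fluor, viability is scored in HepG2 cells stably carrying hCAR and a 2.2kb CYP2B6 reporter after 23 hr compound exposure across 15 concentrations, with CITCO present at 50 nM.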

Structures are written as SMILES. Results filed as inconclusive are left out. Activity calls are given as the source filed them. Unless noted, calls follow the shape of the dose curve; as a rule, active = well fitted curve in the direction sought with a large enough effect in the repeat runs; inconclusive = weak or mixed curves; inactive = no such curve, though single readings can be large; an effect the other way counts as inactive or inconclusive.

Sequence of Luciferin 4-monooxygenase (Photinus pyralis) (P08659 whole entry, looked up): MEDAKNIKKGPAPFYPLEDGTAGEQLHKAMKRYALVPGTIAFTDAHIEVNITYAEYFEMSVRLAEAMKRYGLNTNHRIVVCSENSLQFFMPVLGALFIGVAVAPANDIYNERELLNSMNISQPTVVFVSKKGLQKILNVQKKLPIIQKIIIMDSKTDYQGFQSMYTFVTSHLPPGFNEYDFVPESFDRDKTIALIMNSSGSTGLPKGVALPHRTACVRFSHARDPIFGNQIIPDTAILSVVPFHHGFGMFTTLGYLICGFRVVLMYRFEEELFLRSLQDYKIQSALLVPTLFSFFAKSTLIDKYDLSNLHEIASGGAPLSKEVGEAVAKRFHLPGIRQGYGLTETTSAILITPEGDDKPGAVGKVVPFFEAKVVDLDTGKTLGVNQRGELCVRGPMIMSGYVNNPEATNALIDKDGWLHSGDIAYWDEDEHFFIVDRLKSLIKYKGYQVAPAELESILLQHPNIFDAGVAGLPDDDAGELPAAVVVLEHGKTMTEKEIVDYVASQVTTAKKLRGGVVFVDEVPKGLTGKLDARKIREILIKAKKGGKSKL
Sequence of Nuclear receptor subfamily 1 group I member 3 (Homo sapiens) (Q14994 whole entry, looked up): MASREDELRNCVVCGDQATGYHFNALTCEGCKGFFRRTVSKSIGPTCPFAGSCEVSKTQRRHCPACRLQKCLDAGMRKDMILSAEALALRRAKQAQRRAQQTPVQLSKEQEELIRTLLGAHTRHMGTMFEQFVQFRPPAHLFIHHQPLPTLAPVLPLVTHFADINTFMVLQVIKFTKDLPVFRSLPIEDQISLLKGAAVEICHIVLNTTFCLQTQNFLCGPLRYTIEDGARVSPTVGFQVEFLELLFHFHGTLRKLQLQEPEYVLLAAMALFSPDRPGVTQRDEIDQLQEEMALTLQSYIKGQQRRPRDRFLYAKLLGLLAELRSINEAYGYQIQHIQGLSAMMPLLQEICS

In the case of `CC1CC(O)CC(C)(C)C1` (stereo not drawn), the Potency result in test [1], in test [2], in [3], in [4], in [5] and in test [6] was “inactive” each time. The Potency entry in test [7] and in test [8] was “inactive” in each case.
`CC(COc1ccc(C(C)(C)C)cc1)OS(=O)OCCCl` (stereo not drawn): the Potency is 0.488 µM (active) in test [1]; 0.274 µM (active) in test [9]; 1.73 µM (active) in test [4]; 0.614 µM (active) in test [6]; 1.23 µM (active) in test [7]. Further, the Potency result in [2], in test [5] and in [8] was “inactive” each time.
In the case of `CC(=O)Nc1ccc(N)cc1`, the Potency entry in [1], in [2], in [3] and in test [6] was “inactive” throughout.
Consider `Cc1cc(O)c(C(C)C)cc1Cl`, for which the Potency entry in test [1], in [2], in test [3], in test [4] and in test [5] was “inactive” throughout.
For `CCCCCCCCCCCC[N+](C)(C)CCCS(=O)(=O)[O-]`, the Potency entry in [1], in test [2], in [3], in [4] and in test [5] was “inactive” each time.
Consider `CO[C@H]1C=CO[C@@]2(C)Oc3c(C)c(O)c4c(O)c(c5c(c4c3C2=O)=NC2(CCN(CC(C)C)CC2)N=5)NC(=O)/C(C)=C\C=C/[C@H](C)[C@H](O)[C@@H](C)[C@@H](O)[C@@H](C)[C@H](OC(C)=O)[C@@H]1C`, for which the Potency in test [1] was 47.5 µM (active); in [3], 53.3 µM (active); in test [9] it was 47.5 µM (active); in test [6], 53.3 µM (active); in [7], 23.8 µM (active). For the same compound, the Potency entry in test [4], in [5] and in test [8] was “inactive” each time.
